The values that follow come from PubChem BioAssay.

One assay deals with Albumin (Bos taurus) (UniProt P02769). Kind of assay: bovine serum albumin binders on microarray, profiling panel, artefact control for SMM control protein annotation, biochemical, small-molecule microarray, Alexa647 label, 635/667 nm fluorescence (AID 1118).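 Further: score merges 667 nm emission intensity and signal-to-noise per printed compound spot.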 Particulars: BSA-A647 binding, fluorescence 635 nm, higher = more signal.
Chain of Albumin (Bos taurus) (P02769 whole entry, looked up): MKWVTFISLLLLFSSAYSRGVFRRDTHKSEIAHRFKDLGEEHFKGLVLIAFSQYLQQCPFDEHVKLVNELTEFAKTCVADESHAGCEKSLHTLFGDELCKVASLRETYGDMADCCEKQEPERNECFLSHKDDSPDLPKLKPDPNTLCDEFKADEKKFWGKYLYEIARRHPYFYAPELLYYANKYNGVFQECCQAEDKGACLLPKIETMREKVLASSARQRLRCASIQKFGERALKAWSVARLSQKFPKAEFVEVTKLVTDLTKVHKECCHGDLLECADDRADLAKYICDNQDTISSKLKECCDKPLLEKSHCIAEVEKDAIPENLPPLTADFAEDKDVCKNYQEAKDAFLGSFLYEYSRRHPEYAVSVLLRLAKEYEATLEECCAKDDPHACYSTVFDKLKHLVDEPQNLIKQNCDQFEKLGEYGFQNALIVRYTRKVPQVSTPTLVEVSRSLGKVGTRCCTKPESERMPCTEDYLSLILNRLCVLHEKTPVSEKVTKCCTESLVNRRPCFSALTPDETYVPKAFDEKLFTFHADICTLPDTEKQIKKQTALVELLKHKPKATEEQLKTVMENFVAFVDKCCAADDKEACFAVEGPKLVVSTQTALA
A short description of assay [1]: small-molecule microarray binders of probe aXIP, primary screen, biochemical, NeuroSMM set, 635/667 nm fluorescence (AID 1119).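 Further: probe is the protein aXip251-270 applied at 1 µg/mL to compound-printed slides; binding of probe to printed compounds measured as 667 nm fluorescence plus signal to noise.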 Particulars: higher = more signal, called active from +8 up or from −8 down.
Assay [2] in a line: small-molecule binders of probe aNOTCH3, primary screen, biochemical, small-molecule microarray, 635/667 nm fluorescence (AID 1120).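 Further: probe is a biotin-tagged antibody raised against NOTCH3 rather than NOTCH3 protein; score merges spot fluorescence near 667 nm with spot signal to noise.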 Particulars: higher = more signal.
A short description of assay [3]: small-molecule binders of probe aNOTCH2, primary screen, biochemical, small-molecule microarray, 635/667 nm fluorescence (AID 1121).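 Further: score merges feature fluorescence read at 667 nm with its signal to noise.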 Particulars: higher = more signal.
The target of assay [4] is Carbonic anhydrase 2 (Homo sapiens) (UniProt P00918). Kind of assay: CAII small-molecule binders, profiling panel, biochemical, small-molecule microarray, Alexa647-labelled CAII (AID 1122). Particulars: CAII-A647 binding fluorescence, higher = more signal.
Assay [5] can be described thus: COS7 lysate on small-molecule microarray, probe aHis, 635 nm (AID 1123).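 Further: z-score combines 667nm fluorescence intensity with signal-to-noise per printed compound spot.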 Particulars: COS7 cell lysate, fluorescence, higher = more signal.
Assay [6] can be described thus: compound binding in COS7 lysate, probe aLAP1, primary screen, cell lysate, small-molecule microarray (AID 1124).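 Further: lysate comes from COS7 cells expressing LAP1 and is applied at 0.3 µg/mL; score merges spot fluorescence near 667 nm with signal-to-noise over triplicate slides.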 Particulars: probe aLAP1, fluorescence, higher = more signal.
Another assay deals with Sam68 (KHDRBS1). Kind of assay: Sam68 small-molecule binders, primary screen, biochemical, small-molecule microarray, 635 nm fluorescence (AID 1125).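 Further: score merges 667 nm channel intensity with signal to noise over triplicate slides.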 Particulars: small-molecule microarray binding, higher = more signal.
Assay [7] relates to Chordin-like protein 2 (CHRDL2). Kind of assay: CHRDL2 small-molecule binders, primary screen, biochemical, small-molecule microarray, 635 nm fluorescence (AID 1126).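 Further: printed compound slides probed with Chrdl2 protein at 4 µg/mL for 1 h at 4 C; score merges 667 nm emission intensity with signal to noise over three replicate slides.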 Particulars: small-molecule microarray binding, fluorescence 635 nm; higher = more signal.
The target of assay [8] is Concanavalin-A (Canavalia ensiformis) (UniProt P02866). Kind of assay: ConA small-molecule binders, primary screen, artefact control for SMM control protein annotation, biochemical, small-molecule microarray, Alexa647 label, 635 nm (AID 1127).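 Further: z combines 667 nm emission intensity with signal-to-noise across three replicate slides.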 Particulars: ConA-A647 binding fluorescence, higher = more signal.
Chain of Concanavalin-A (Canavalia ensiformis) (P02866 whole entry, looked up): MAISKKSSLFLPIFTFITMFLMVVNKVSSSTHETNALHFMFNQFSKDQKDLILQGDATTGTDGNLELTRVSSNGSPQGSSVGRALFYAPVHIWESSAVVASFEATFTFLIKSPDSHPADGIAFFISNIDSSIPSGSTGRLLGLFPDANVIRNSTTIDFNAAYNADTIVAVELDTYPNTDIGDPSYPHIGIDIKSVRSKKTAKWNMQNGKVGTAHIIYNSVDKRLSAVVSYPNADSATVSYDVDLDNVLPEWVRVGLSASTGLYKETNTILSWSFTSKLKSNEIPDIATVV
Assay [9] in a line: anti-His antibody binders, primary screen, artefact control for SMM control protein annotation, biochemical, small-molecule microarray, 635 nm fluorescence (AID 1128).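 Further: score merges feature fluorescence with signal-to-noise for each printed compound spot.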 Particulars: anti-His Alexa647 antibody binding, higher = more signal.
Assay [10] concerns Human papillomavirus type 1a E7 protein (residues 1-88). Kind of assay: HPV1a E7 small-molecule binders, primary screen, biochemical, small-molecule microarray, residues 1-88, 635 nm (AID 1129). Particulars: small-molecule microarray binding, fluorescence 635 nm; higher = more signal.
Assay [11] addresses Focal adhesion kinase 1 (Homo sapiens) (UniProt Q05397). Kind of assay: small-molecule microarray binders of FAK, primary screen, biochemical, 635/667 nm fluorescence, BSA, DTT (AID 1130).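 Further: composite of spot emission at 667 nm and signal to noise over triplicate slides.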 Particulars: PTK2 binding, 635 nm fluorescence, higher = more signal.
Assay [12] concerns Fibrinogen (Alexa647-labelled). Kind of assay: fibrinogen binders on compound microarrays, profiling panel, artefact control for SMM control-protein annotation, biochemical, small-molecule microarray, 635/667 nm fluorescence (AID 1131).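 Further: z-score merges 667 nm fluorescence with per-spot signal-to-noise over triplicate slides.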 Particulars: fibrinogen-A647 binding fluorescence, higher = more signal.
The target of assay [13] is Follistatin (Homo sapiens) (UniProt P19883). Kind of assay: follistatin binders on small-molecule microarrays, primary screen, biochemical, small-molecule microarray, 635/667 nm fluorescence (AID 1132). Particulars: FST binding, 635 nm fluorescence, higher = more signal.
Chain of Follistatin (Homo sapiens) (P19883 whole entry, looked up): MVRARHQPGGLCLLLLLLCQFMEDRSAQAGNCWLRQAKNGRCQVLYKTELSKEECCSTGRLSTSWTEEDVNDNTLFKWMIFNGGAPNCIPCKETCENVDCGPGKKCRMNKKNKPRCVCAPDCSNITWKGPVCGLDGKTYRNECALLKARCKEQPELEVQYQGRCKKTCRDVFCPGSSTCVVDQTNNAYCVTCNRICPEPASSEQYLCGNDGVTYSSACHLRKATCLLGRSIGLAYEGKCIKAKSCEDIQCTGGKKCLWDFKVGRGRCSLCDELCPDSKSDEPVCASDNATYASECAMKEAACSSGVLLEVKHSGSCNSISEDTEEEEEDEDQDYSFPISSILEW
For assay [14], the target named is Fibroblast growth factor 2 (Homo sapiens) (UniProt P09038). Kind of assay: FGF2 binders on small-molecule microarrays, primary screen, biochemical, small-molecule microarray, 635/667 nm fluorescence (AID 1133). Particulars: small-molecule microarray binding, FGF2, fluorescence 635/667; higher = more signal.
Chain of Fibroblast growth factor 2 (Homo sapiens) (P09038 whole entry, looked up): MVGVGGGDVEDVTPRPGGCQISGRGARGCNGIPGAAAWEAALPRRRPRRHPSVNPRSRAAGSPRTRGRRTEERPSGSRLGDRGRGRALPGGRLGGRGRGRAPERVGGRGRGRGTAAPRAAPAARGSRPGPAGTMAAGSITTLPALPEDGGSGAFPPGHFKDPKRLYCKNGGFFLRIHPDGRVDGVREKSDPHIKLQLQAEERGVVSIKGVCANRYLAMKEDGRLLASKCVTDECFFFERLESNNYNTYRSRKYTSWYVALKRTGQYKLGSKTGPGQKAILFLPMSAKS
Assay [15] in a line: mitochondrial membrane potential change in A549 cells, profiling panel, cell-based, JC-1 fluorescence, basal, 24 h, 100 nL (AID 1138).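 Further: A549 lung adenocarcinoma cells under basal conditions with no added stimulus; test concentration not given here.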 Particulars: higher = more signal.
Another assay concerns Lefty1. Kind of assay: Lefty1 binders on small-molecule microarrays, primary screen, biochemical, small-molecule microarray, 635/667 nm fluorescence (AID 1139). Particulars: small-molecule microarray binding, fluorescence 635/667; higher = more signal.
Assay [16] has as its system wheat germ agglutinin (Triticum aestivum), Alexa647-labelled. Kind of assay: wheat germ agglutinin binders on compound microarrays, profiling panel, artefact control for SMM control-protein annotation, biochemical, small-molecule microarray, 635/667 nm fluorescence (AID 1140).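 Further: score merges 667 nm feature emission with signal to noise over triplicate slides.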 Particulars: WGA-A647 binding, 635 nm fluorescence, higher = more signal.
The target in assay [17] is Luciferin 4-monooxygenase (Photinus pyralis) (UniProt P08659). Kind of assay: firefly luciferase enzyme inhibitors, primary screen, biochemical, luminescence, purified enzyme, 2006 set (AID 1141).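 Further: cell-free assay with purified firefly luciferase at 100 ng per well in PBS; test concentration not given here.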 Particulars: SteadyGlo luminescence, 30 min, higher = more signal, called active from +8 up or from −8 down.
Chain of Luciferin 4-monooxygenase (Photinus pyralis) (P08659 whole entry, looked up): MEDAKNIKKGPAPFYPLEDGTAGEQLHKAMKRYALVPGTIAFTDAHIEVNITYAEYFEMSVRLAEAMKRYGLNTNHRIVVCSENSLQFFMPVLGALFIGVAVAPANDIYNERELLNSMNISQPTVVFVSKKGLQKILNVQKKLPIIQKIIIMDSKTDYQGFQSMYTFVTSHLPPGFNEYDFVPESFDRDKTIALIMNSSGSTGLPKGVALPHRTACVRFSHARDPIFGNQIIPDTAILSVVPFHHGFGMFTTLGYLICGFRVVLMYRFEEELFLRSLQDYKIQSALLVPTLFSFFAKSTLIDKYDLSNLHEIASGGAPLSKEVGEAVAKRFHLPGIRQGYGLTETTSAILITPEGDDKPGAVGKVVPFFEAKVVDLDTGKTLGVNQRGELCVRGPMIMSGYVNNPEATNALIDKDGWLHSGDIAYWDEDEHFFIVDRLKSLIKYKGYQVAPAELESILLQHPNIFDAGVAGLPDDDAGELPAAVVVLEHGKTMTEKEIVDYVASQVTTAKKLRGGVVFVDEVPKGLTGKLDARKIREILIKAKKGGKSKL

The source made the active and inactive calls.

Chain of Focal adhesion kinase 1 (Homo sapiens) (Q05397 whole entry, looked up): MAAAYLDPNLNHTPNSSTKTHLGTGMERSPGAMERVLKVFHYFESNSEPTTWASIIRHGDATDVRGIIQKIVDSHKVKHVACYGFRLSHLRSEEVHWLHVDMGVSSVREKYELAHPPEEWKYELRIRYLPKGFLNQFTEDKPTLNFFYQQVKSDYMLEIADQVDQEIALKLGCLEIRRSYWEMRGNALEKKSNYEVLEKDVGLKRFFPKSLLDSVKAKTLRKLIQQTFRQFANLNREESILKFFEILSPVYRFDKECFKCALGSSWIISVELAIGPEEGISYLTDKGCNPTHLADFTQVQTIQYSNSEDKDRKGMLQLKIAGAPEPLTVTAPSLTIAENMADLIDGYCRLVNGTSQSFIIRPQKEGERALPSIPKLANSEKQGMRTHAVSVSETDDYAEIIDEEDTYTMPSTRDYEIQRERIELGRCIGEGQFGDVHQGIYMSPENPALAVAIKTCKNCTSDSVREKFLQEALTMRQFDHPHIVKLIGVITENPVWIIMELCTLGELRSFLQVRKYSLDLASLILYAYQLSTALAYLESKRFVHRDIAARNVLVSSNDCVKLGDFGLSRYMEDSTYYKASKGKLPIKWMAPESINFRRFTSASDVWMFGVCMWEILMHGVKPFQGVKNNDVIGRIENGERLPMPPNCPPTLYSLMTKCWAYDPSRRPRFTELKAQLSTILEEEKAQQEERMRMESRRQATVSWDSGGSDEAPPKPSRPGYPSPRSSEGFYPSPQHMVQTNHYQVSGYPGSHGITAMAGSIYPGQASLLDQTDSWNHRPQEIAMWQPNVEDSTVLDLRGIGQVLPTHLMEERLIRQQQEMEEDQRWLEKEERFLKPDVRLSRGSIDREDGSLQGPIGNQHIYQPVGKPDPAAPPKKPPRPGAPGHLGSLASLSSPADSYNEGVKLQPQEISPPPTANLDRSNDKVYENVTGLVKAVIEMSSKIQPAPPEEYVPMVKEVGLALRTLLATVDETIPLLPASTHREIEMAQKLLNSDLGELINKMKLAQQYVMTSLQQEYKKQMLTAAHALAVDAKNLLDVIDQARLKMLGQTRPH

For the molecule `C=CCC(OC(C)=O)[C@@H]1[C@@H](N(Cc2ccc(-c3ccccc3)cc2)C(=O)c2ccc(-c3ccccc3)cc2)c2cc(OCCCO)ccc2N1C(=O)Cc1ccc(OC)cc1` (stereo not given in full), the composite z-score with Albumin (Bos taurus) is 0.4; in [2], 0.0065; in assay [3], -0.183; in [4], 0.0703; in assay [5], 0.0095; in assay [6], 0.061. The composite z-score in the assay with Sam68 (KHDRBS1) is 0.0768; in assay [7], -0.0682; in [8], 0.411; in assay [9] it was -0.347; in assay [10], 0.328; in assay [11], 0.602. Further, the composite z-score was 0.466 in assay [12]; 0.856 in assay [13]; 0.0338 in [14]; 0.0287 in the assay with Lefty1; 0.192 in assay [16]. In assay [1], the composite Z-score was 0.344 (inactive). Also, the z-score in assay [15] is 0.764; in assay [17] it was -0.115 (inactive).

As to `[N-]=[N+]=NCc1ccccc1C[C@]1(C(N)=O)N=C(c2ccc(OCCCO)cc2)O[C@H]1c1ccccc1CN=[N+]=[N-]`, the composite z-score is 1.05 in the assay with Albumin (Bos taurus); 0.0254 in assay [2]; 0.0256 in assay [3]; 0.667 in [4]; 2.16 in assay [5]; 0.641 in [6]. For the same molecule, the composite z-score is 1.31 in the assay on Sam68 (KHDRBS1); -1.12 in assay [7]; 0.991 in assay [8]; 3.15 in assay [9]; 0.974 in [10]; 1.21 in [11]. Also, the composite z-score in assay [12] is 0.98; in [13], 1.01; in assay [14] it was 0.19; with Lefty1 it was -0.621; in assay [16], 1.32. The composite Z-score in assay [1] was -0.469 (inactive). The z-score in [15] is 1.3; in [17], -3.84 (inactive).

On to `CC/C=C/C(=O)N(C[C@@H]1CCCO1)[C@@H]1CC(C(=O)NCCO)=C[C@H](Oc2c(I)cc(CO)cc2OC)[C@H]1O`, for which the composite z-score with Albumin (Bos taurus) is 0.74; in assay [2] it was 0.0208; in assay [3] it was -0.103; in [4], 0.721; in [5], 1.42; in assay [6] it was 0.739. The composite z-score in the assay with Sam68 (KHDRBS1) is 0.787; in [7], -0.355; in assay [8] it was -0.629; in [9], 0.224; in [10], 0.164; in assay [11], 0.303. Besides, the composite z-score is 0.217 in assay [12]; -0.227 in assay [13]; -0.273 in assay [14]; 0.0903 with Lefty1; 0.701 in [16]. In [1], the composite Z-score is 0.465 (inactive). In addition, the z-score is 1.91 in assay [15] and -1.47 (inactive) in assay [17].

Take `C[N+](C)(C)CCCCNC(=O)[C@H]1C[C@H]2C(=O)NCC(=O)N2[C@H]1c1cccc(OCCO)c1`: the composite z-score in the assay with Albumin (Bos taurus) was -1.39; in [2], 0.147; in assay [3] it was -0.112; in assay [4] it was 0.454; in assay [5], 0.961; in [6] it was 0.258. For the same molecule, the composite z-score is 1.05 in the assay with Sam68 (KHDRBS1); 1.45 in [7]; 1.12 in assay [8]; 2.81 in assay [9]; 0.279 in [10]; -0.0181 in assay [11]. Besides, the composite z-score in assay [12] was -0.0364; in [13], 1.49; in assay [14], 1.9; with Lefty1, 1.71; in assay [16], 0.399. In assay [1], the composite Z-score is 1.49 (inactive). Further, the figures for the z-score in assay [15] and in [17] were -0.776 and -0.162 (inactive), respectively.
